Screening results as filed in PubChem.
This is one part of a sample in which hits are shown more often than they occur.
ST2 inh: inhibitors of human ST2 (IL1RL1) binding to IL-33, primary screen, biochemical, AlphaLISA; 2.3% of 78,000 active; AlphaLISA ST2-Fc/biotin-IL-33 interaction, 1 h; inhibition, % for hits at 17 µM; in the data active = inhibition above about 30%
Target sequence (Q01638 whole entry, looked up): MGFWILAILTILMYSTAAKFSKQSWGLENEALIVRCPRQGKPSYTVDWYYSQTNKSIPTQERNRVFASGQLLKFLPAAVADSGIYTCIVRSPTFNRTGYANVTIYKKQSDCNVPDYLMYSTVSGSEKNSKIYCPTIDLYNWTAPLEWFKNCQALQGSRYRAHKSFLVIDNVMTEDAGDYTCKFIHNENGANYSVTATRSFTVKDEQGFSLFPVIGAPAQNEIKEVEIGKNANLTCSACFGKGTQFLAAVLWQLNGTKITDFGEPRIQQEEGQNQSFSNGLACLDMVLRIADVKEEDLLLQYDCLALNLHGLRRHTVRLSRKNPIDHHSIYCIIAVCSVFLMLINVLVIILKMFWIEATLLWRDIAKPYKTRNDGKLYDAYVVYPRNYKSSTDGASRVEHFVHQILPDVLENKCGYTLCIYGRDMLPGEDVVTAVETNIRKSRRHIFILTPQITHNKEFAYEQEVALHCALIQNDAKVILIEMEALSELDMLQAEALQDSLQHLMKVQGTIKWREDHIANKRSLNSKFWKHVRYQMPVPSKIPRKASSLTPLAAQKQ
A number is an active result; 0 = inactive; ! = not confirmed by another sample.

SMILES	ST2 inh
CN(C)C(=O)c1ccc2c(c1)N(CC(=O)NC1CCCC1)C(=O)C1CCCCN21 (centres undefined)	0
O=C(O)CCC1C(=O)CCC1(C(=O)O)c1ccccc1 (centres undefined)	0
CN(Cc1cccc(-n2cccn2)c1)Cc1nc(-c2ccc(C(F)(F)F)cc2)no1	0
COc1ccc(C2=NN(C(=O)CCC(=O)O)C(c3cc4ccc(C)cc4nc3Cl)C2)cc1 (centres undefined)	0
Fc1ccc(C2=NN(c3ccccc3)C(c3ccco3)C2)cc1 (centres undefined)	45%
O=[N+]([O-])c1ccc2nc(CSc3nc4ccccc4o3)[nH]c2c1	0
COc1ccc(OC)c(NS(=O)(=O)c2ccc(NS(=O)(=O)c3ccc(C)cc3)cc2)c1	0
O=C(O)C1(O)CCN(c2ncc(Cl)cc2Cl)CC1	0
Cc1ccc(Nc2nnc(-c3ccc(C)c(S(=O)(=O)NCCO)c3)c3ccccc23)cc1	0
NC1=NC(=O)CC(C(=O)Nc2cccc(C(F)(F)F)c2)S1 (centres undefined)	0
COCC(C)NC(=O)c1cc(-c2cc(OC)ccc2OC)on1 (centres undefined)	0
NC(=O)Cc1c[nH]c2cccc(O)c12	101%
CC1=C(C(=O)Nc2ccccn2)C(c2cccc(Br)c2)C2=C(CCCC2=O)N1 (centres undefined)	0
O=C(NC1CCCCCC1)c1cc2c(=O)oc3ccccc3c2s1	0
COc1ccc(-c2cc3cc(Br)ccc3oc2=O)cc1	0
Cc1[nH]c2c(ccc3ccccc32)c(=O)c1CN(C)Cc1ccccc1	0
CC(C)c1cc(NCc2cccnc2N2CCCC(O)C2)nc(C(F)(F)F)n1 (centres undefined)	0
COc1cccc(-n2c(=O)c3sccc3n(Cc3cccnc3)c2=O)c1	0
COc1ccc2cc(C(N)=O)c(=Nc3ccc(C)cc3)oc2c1	0
O=C(CSc1nnc2c(n1)[nH]c1ccccc12)Nc1ccc(Cl)c(Cl)c1	0
COc1ccc2cc3cc(C(=O)Nc4ccc(C)cc4Cl)oc3nc2c1	0
CCOc1cc(C2C(C#N)=C(N)OC3=C2C(=O)CC(C)(C)C3)ccc1O (centres undefined)	0
Cc1cc(C)n(-c2cc(N3CC(C)OC(C)C3)ccc2[N+](=O)[O-])n1 (centres undefined)	0
C=CCNC(=O)c1ccc(N(Cc2ccccc2Cl)S(C)(=O)=O)cc1	0
COc1ccc2cc3cc(C(=O)Nc4cccc(SC)c4)oc3nc2c1	34%!
SMILES	ST2 inh
O=C1CCc2cc(S(=O)(=O)N3CCN(C4CCCCC4)CC3)ccc2N1	0
COc1ccc(S(=O)(=O)N=C2C=C(Nc3ccc(C)cc3)C(=O)c3ccccc32)cc1	92%
Cn1ccnc1SCC(=O)Nc1ccc(Cl)cc1	0
O=C(Cn1cnc2scc(-c3ccccc3)c2c1=O)Nc1ccccc1	0
CN(C)CCNc1cc(-c2ccc(Cl)cc2F)c2cc[nH]c2n1	30.0%
CC1=NN(c2cccc(Cl)c2)C(=O)/C1=C\c1ccco1	44%
CCOc1ccc(-n2c(SCC(=O)Nc3ccc(F)cc3)nc3c(c2=O)SCC3)cc1	0
CN1CCC(NC[C@H]2O[C@@H](CO)[C@@H](O)[C@H]2N2CCN(c3cccc(C(F)(F)F)c3)CC2)CC1	0
CSc1cccc(CN(C)C(=O)[C@H](N)CC(C)C)c1	0
Cc1ccccc1NC(=O)c1ccc(C(=O)Nc2ccccc2C)cc1	0
CCOC(=O)C(C)Sc1nc2c(c(=O)n1-c1ccc(Cl)cc1)SCC2 (centres undefined)	0
CC(=O)N1c2c(cc(Br)cc2S(=O)(=O)Nc2ccc(C(C)C)cc2)CC1C (centres undefined)	0
Cc1cnc2c(C(=O)N3CCn4nc(C(=O)NC5CC5)cc4C3)cnn2c1	0
O=C1c2ccccc2C(=O)C1c1nc2ccccc2[nH]1	0
O=C1NC(=Nc2ccccc2)S/C1=C/c1ccc(F)c(Br)c1	43%
CCN(CC)C(=O)CSc1nc2c(cc1C#N)CCCCC2	0
CCCOc1ccc2oc(=O)c3c(c2c1)CCCN3C(=O)CN1CCCCCC1	0
CCOC(=O)N1CCN(C(=O)c2ccc(N3CCC(NCCc4cccs4)CC3)cc2)CC1	0
O=C(NCc1ccc(F)cc1)C1C2C=CC3(CN(Cc4ccccc4)C(=O)C13)O2 (centres undefined)	0
Cc1cc(N(C)C)nc(Nc2ccc(NC(=O)c3ccccc3C(F)(F)F)cc2)n1	0
O=C(O[n+]1ccc(N2CCOCC2)cc1)N1CCCCC1	0
O=C1NC(=Nc2ccccc2)SC1Cc1ccccc1 (centres undefined)	0
O=[N+]([O-])c1cc2c(cc1C=Nc1ccc(O)c(-c3nc4ccccc4[nH]3)c1)OCO2	30%
O=[N+]([O-])C1=Cc2cc(Br)cc(Br)c2OC1c1ccc2c(c1)OCO2 (centres undefined)	60.0%
COc1ccc(OC)c(NS(=O)(=O)c2ccc(NS(=O)(=O)c3ccc(F)cc3)cc2)c1	0
O=[N+]([O-])c1ccc(C2Nc3c(cccc3[N+](=O)[O-])C3C=CCC32)cc1 (centres undefined)	45%
COC(=O)c1ccc(S(=O)(=O)c2ccc(C)cc2)c(N)c1	0
Cc1nn(C)c(C)c1S(=O)(=O)NCc1nc(N2CCCC2)c2cc(Cl)ccc2n1	0
Cc1ccc(S(=O)(=O)N2CCN(c3nc(C)cc(N4CCOCC4)n3)CC2)cc1	0
